The text below walks through data of article PMC4336329 (PLoS ONE, 2015).

SMILES strings stand for the structures. The whole screen tested about 310,000 compounds, of which about 14,000 (4.5%) showed an effect of 50% or more. The effect is printed as a negative number. What follows is part of a selection rich in strong results, with near analogues and random picks from the rest.
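Further: peak tail current of the secondary pulse compared with the same well before compound.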

In the experiment the target is human ether-à-go-go-related gene (hERG) potassium channel (human, UniProt Q12809). Kind of experiment: primary screen, population patch clamp on CHO cells stably expressing hERG; higher = less effect of the substance.
Chain of human ether-à-go-go-related gene (hERG) potassium channel (Q12809 whole entry, looked up): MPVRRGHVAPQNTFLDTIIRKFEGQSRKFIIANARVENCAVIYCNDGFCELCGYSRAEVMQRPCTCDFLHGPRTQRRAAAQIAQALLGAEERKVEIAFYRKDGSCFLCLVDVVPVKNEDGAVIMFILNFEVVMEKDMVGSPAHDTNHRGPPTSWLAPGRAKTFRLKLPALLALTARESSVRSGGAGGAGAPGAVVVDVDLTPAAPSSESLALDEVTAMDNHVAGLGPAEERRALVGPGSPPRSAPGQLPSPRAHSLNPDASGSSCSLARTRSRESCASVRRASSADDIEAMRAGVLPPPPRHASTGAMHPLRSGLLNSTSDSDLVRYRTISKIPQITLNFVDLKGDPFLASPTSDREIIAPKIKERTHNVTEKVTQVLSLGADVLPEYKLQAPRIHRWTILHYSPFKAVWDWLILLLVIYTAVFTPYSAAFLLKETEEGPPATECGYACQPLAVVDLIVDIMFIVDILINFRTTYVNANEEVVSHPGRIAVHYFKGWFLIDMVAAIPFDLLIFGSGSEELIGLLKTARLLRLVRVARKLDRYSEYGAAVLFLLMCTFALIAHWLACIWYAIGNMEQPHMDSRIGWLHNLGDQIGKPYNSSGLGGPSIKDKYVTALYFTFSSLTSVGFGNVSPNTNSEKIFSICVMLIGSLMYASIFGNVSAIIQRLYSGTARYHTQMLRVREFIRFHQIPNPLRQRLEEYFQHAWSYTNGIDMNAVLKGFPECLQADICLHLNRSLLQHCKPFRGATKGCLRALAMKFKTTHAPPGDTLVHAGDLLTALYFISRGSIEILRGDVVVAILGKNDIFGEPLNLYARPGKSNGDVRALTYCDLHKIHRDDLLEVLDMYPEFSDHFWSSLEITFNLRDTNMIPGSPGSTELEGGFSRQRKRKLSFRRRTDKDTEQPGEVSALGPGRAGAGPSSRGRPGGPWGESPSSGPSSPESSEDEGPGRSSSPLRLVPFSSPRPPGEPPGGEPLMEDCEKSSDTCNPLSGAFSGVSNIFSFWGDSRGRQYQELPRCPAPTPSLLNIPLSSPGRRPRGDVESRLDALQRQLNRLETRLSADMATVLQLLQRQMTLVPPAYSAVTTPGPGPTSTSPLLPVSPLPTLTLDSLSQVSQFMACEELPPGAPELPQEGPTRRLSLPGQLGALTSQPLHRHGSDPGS
Regarding `CN(C)S(=O)(=O)c1cccc(C(=O)NCC(=O)NC2CCN(Cc3ccccc3)CC2)c1`, the “hERG current change (%, negative = inhibition) at 10uM” value is recorded as 3.32%.
For `C/C(=N\Nc1ccccn1)c1ccc(C(C)C)cc1`, the “hERG current change (%, negative = inhibition) at 10uM” value is 23.7%.
Under `CSc1cccc(NC(=S)N2CCC(N(C)C(C)C)CC2)c1` stands -16.2%; under `COCCN(CC1CCCN(C2Cc3ccccc3C2)C1)C(=O)CCC(F)(F)F` (stereo not drawn), -55.4%; under `Cc1ccc(S(=O)(=O)N(C(=N)N)c2nc(N(C)C)nc(N(C)C)n2)cc1`, 4.96%.
For `Cc1nn(-c2cc(N3CCNCC3)ccc2[N+](=O)[O-])c(=O)c2ccccc12`, the “hERG current change (%, negative = inhibition) at 10uM” value was -11.4%.
`O=C(C[C@H]1C(=O)N(C2CCCCC2)C[C@@H]1Cc1ccccc1)Nc1ccccc1`: the “hERG current change (%, negative = inhibition) at 10uM” value worked out at -27.4%.
Under `CCCCOC(=O)C1=C(C)NC(=O)NC1c1ccc(N(C)C)cc1` (stereo not drawn) stands 21.7%.
Under `Cc1ccc(/C=C(\C#N)C(=O)NCc2ccco2)o1` stands 3.84%.
`COc1cc(/C=C(\C#N)C(=O)Nc2ccccc2)ccc1OCCN1CCOCC1`: the “hERG current change (%, negative = inhibition) at 10uM” value is reported as -21.7%.
As for `CC(=O)Nc1ccc2nc(SCC(=O)N3CCOCC3)sc2c1`, the figure is 18.9%; as for `O=C(N/N=C/c1ccccn1)C(O)c1ccccc1` (stereo not drawn), 9.82%; as for `COCCn1c(-c2ccc(Cl)cc2Cl)nc2c(c(=O)c3ccccc3n2C)c1=O`, -8.66%.
As for `O=C(Nc1ccccc1-c1nc2ccccc2[nH]c1=O)c1cccs1`, the figure is 2.16%.
Under `COc1cc(/C=N/Nc2nc3ccccc3[nH]2)cc(OC)c1O` stands -55.9%.
Regarding `O=C(COc1ccccc1Br)NCCc1nc2ccccc2[nH]1`, the “hERG current change (%, negative = inhibition) at 10uM” value was -65.3%.
Under `COc1ccc(OC(C)C(=O)Nc2ccc([N+](=O)[O-])cc2)cc1` (stereo not drawn) stands 3.6%; under `S=c1[nH]nc(COc2ccccc2)n1/N=C/c1ccncc1`, 7.06%; under `COc1cc(C2c3c(oc4c(C)cc(C)cc4c3=O)C(=O)N2Cc2cccnc2)ccc1O` (stereo not drawn), 5.03%.
Under `Nc1nc2ccccc2n1CCN1CCCC1` stands 6.04%; under `O=C(NCc1ccccc1Cl)C1CCN(c2ncnc3c2nc2n3CCCCC2)CC1`, -30.9%; under `CC(C)CNS(=O)(=O)c1ccc(CCC(=O)N2CCN(Cc3ccccc3)CC2)cc1`, -35.2%.
As for `CC(C)C(=O)N1N=C(c2ccc(NS(C)(=O)=O)cc2)CC1c1cccs1` (stereo not drawn), the figure is -68.7%.
Turning to `COc1cccc(CNC(=O)C2CCN(c3cnccn3)CC2)c1`, the “hERG current change (%, negative = inhibition) at 10uM” value was -12.4%.
Under `COc1cccc(CNS(=O)(=O)c2ccc(S(=O)(=O)N3CCCC3)cc2)c1` stands 7.51%; under `CN(C(=O)CS(=O)(=O)c1cn(CC(=O)N2CCOCC2)c2ccccc12)c1ccccc1`, 0.304%; under `CC1=C(C(=O)Nc2cc(C(=O)NCCC(C)C)ccc2C)SCCO1`, -52.4%.
Under `Cc1cccc(NC(=O)N2CCCC2)c1` stands 12.4%; under `CCOc1ccc(NC(=O)N2CC=C(n3c(=O)[nH]c4ccccc43)CC2)cc1`, -8.9%; under `CCN(CC)c1nc(-c2ccccc2)nc2ccccc12.Cl`, -32.5%.
In the case of `CC(C)(C)C(=O)Nc1ccccc1N1CCN(C(=O)c2ccc(Cl)cc2)CC1`, the “hERG current change (%, negative = inhibition) at 10uM” value was -48.2%.
Under `Cc1ccc(Nc2nc(N)nc(CN3CCN(c4ccccc4)CC3)n2)cc1Cl` stands -66.4%.
As for `COc1cccc2cc(C(=O)n3ccc(C)n3)c(=O)oc12`, the figure is 8.24%; as for `CCOC(=O)C1CCN(CCC(=O)Nc2cccc(Cl)c2C)CC1`, -5.48%.
On to `CCC1CCCCN1C(=S)Nc1cccc(S(=O)(=O)N(C)C)c1` (stereo not drawn), for which the “hERG current change (%, negative = inhibition) at 10uM” value was -6.73%.
As for `CCN(CC)S(=O)(=O)c1cc(NC(=O)CSc2nc3c(cc2C#N)C(=O)CC(C)(C)C3)ccc1C`, the figure is 4.51%; as for `O=C(OCC(=O)N1CCCC1=O)c1ncc(Cl)c(Cl)c1Cl`, 0.304%.
As to `COc1ccc(NC(=O)CCC(=O)c2ccc(C(C)C)cc2)cc1`, the “hERG current change (%, negative = inhibition) at 10uM” value is 27.7%.
As for `CCCCN(CC)c1nc(N)c(C#N)c(CC#N)c1C#N`, the figure is -24.9%.
Take `Cc1ccc(NC(=O)Nc2cc(Cl)ccc2C2COC(=O)C2=N)cc1` (stereo not drawn): the “hERG current change (%, negative = inhibition) at 10uM” value amounted to 27.9%.
Under `O=C(Nc1ccccc1)/C(=C/c1cccc(Br)c1)NC(=O)c1ccco1` stands 5.35%; under `COc1cc2c(cc1OC)C(COc1ccc([N+](=O)[O-])cc1)N(C(C)=O)CC2` (stereo not drawn), -77.4%.
As for `COCc1cc(C)n(CC(=O)NCC2CCCO2)c(=O)c1C#N` (stereo not drawn), the figure is 12%.
As for `CC(=O)c1c(O)cc(C)n(Nc2nc(C)cc(C)n2)c1=O`, the figure is 1.83%; as for `COCC(O)CSc1c([N+](=O)[O-])nc(C)n1Cc1ccc(OC)c([N+](=O)[O-])c1` (stereo not drawn), -2.82%.
`COc1ccc(N(CC(=O)Nc2ccccc2C(=O)N2CCCC2)S(C)(=O)=O)cc1`: the “hERG current change (%, negative = inhibition) at 10uM” value is listed as 27.7%.
As for `CC(C)CN1CCN(Cc2cc(F)ccc2-n2cccn2)CC1CCO` (stereo not drawn), the figure is -6.87%; as for `CC1Sc2ccc(S(=O)(=O)CCC(=O)Nc3ccccc3Cl)cc2NC1=O` (stereo not drawn), 4.08%.
As for `c1ccc(-c2c(-c3ccccc3)n(Cc3ccco3)c3ncnc(NCCCn4ccnc4)c23)cc1`, the figure is -71.6%; as for `Cc1cc(C)cc(NC(=S)N2CCC(N(C)CC3CCCO3)CC2)c1` (stereo not drawn), -52%; as for `CN(CC(=O)Nc1ccc(C#N)cc1)Cc1ccc(Cl)c(Cl)c1`, -60.8%.
Under `Cc1ccc(C)c(OCCCN2CCc3ccccc3C2)c1.Cl` stands -49.4%.
Turning to `CC(OC(=O)Cn1cnc2c1c(=O)n(C)c(=O)n2C)C(=O)NC1CCCCC1C` (stereo not drawn), the “hERG current change (%, negative = inhibition) at 10uM” value was 15.4%.
Regarding `Cc1ccc(C(=O)CSc2nnnn2C(C)C)c(C)c1`, the “hERG current change (%, negative = inhibition) at 10uM” value is given as -3.38%.
As for `COc1cc(NC(=O)C23CC4CC(C2)CC(n2cnc([N+](=O)[O-])n2)(C4)C3)cc(OC)c1`, the figure is -66.7%.
Under `CC(=O)c1ccc(NS(=O)(=O)c2ccc3c(c2)N(C)CCO3)cc1` stands 11.6%; under `Cc1ccc(NC(=O)/C(=C/c2cccc(Br)c2)NC(=O)c2ccco2)cc1`, -28.1%.
Under `CCCCCCCNC(=O)c1cc(-c2ccncc2)nc2ccccc12` stands 7.84%; under `CCN(CC)C(=O)C1CCC(C)(C(=O)O)C1(C)C` (stereo not drawn), 3.91%.
With `O=C(CN1CCCCC1)Nc1ccc(N2CCCCCC2)cc1.O=C(O)C(=O)O`, the “hERG current change (%, negative = inhibition) at 10uM” value is listed as -88.7%.
As for `COc1ccc(CCN(C)C(=S)Nc2ccc(SC(F)F)cc2)cc1OC`, the figure is -74.7%; as for `CCC(=O)N1CCN(c2ccc(NC(=O)c3ccc(Br)o3)cc2)CC1`, -26.9%; as for `Cc1cc(C)cc(-c2nnc(SCC(=O)NCc3cccs3)o2)c1`, 4.21%.
